In PubChem BioAssay AID488966 (Southern Research Specialized Biocontainment Screening …, 2010):
Among all 340,000 compounds or so, about 55 (0.02%) were called active.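 How the source made its calls: active means phage lysis inhibition, versus mean bacterial control, above a set limit; inconclusive means no clear call, values can overlap the other calls; inactive means the rest.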 Only a sample is shown. Potency and affinity values are given separately.

Test: protection from phage-mediated lysis, alamar blue read-out – E. coli UTI89, K1F phage, bacterial capsule biogenesis inhibitors (AID 488966);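 further: capsule biogenesis inhibitors block K1F phage lysis so surviving cells raise fluorescence; higher fluorescence means more inhibition of phage lysis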
Settings: 2 h; inhibition: at 100 µM, hits give high values unless noted; series mostly up to 300 µM

inhibition, inactive:
CCCNC(=O)C(=O)Nc1ccc2c(c1)N(S(=O)(=O)c1cccs1)CCC2 1.18% [at 50 µM, hits give high values], Cc1ccccc1C(=O)N=c1ccn(-c2nc3ccccc3nc2NS(=O)(=O)c2ccccc2)cc1 0.1%, CCOC(=O)c1c(C)n(C)c2cc(-c3ccc(F)cc3)c(O)cc12 7.65%, COc1ccc(C(=O)N2CCN(C)C(C)C2)cc1OC1CCN(C(C)=O)CC1 (configuration not stated) -0.02%, COc1ccc(N2C(=O)C(CC(=O)Nc3ccccc3)N(Cc3cccs3)C2=O)cc1 (configuration not stated) -4.46%, O=C(Cn1cnc(S(=O)(=O)N2CCCC2)c1)Nc1ccccc1 0.25%, Cc1c(N(C(=O)Nc2ccccc2)C2=NCC(C)S2)c(=O)n(-c2ccccc2)n1C (configuration not stated) 0.11%, CCOC(=O)C1CCN(C(=O)CN(c2ccc3c(c2)OCO3)S(C)(=O)=O)CC1 0.52%, O=C(COC(=O)c1ccccn1)Nc1ncc(C(F)(F)F)cc1Cl 1.67%, COc1ccc(CCNC(=O)C23CCC(C)(C(=O)O2)C3(C)C)cc1OC (configuration not stated) 1.58% [at 50 µM, hits give high values], COc1ccc2c(c1)C1=C(CC2)C(c2ccc(C)cc2)NC(=S)N1 (configuration not stated) -0.41%, Cc1cccc2c1nc(-c1ccccc1)n1nnnc21 -2.7%, Cc1cc(OC(=O)c2cccs2)ccc1C(C)C -0.04%, Cc1ccc(Sc2ncccc2C(=O)NCc2cc([N+](=O)[O-])ccc2O)cc1C, Cc1ccc(Sc2ncccc2C(=O)NCc2cc([N+](=O)[O-])ccc2O)c(C)c1, CCOc1ccc(NC(=S)N2CCCC2)cc1 0.16%, O=C(Nc1ccncc1)Nc1cccc(F)c1 0.13%, CCCn1nc(-c2nnc(-c3ccc(C)c(C)c3)o2)c2ccccc2c1=O 0.05%, Cc1noc(/C=C/c2ccco2)c1S(=O)(=O)N1CCC(C(=O)NCc2ccco2)CC1 0.57%, C[C@H](NC(=O)c1nc[nH]c1C(=O)N[C@@H](CCCCNC(=O)OC(C)(C)C)C(=O)OC(C)(C)C)c1ccccc1 2.05%, COc1ccccc1OCC(=O)NNC(=O)c1cccs1 5.22%, COc1ccccc1NC(=O)CN1C(=O)C(C)Oc2ccccc21 (configuration not stated) -1.62%, Cc1ccc(NC(=O)N/C=C/c2ccco2)cc1 -0.09%, Cc1ccn2cc(-c3cccc(S(=O)(=O)N4CCCCC4)c3)nc2c1 -0.04%, CCC(OC(=O)c1nsc(Cl)c1Cl)C(=O)NCCOC (configuration not stated) -0.07%, O=C(Nc1cc2c3c(c1)CC(=O)N3CCC2)c1c(F)cccc1F 1.43% [at 50 µM, hits give high values], O=c1c(Cl)c(NS(=O)(=O)c2ccccc2)cnn1-c1ccccc1 0.1%, COc1ccc2[nH]c3c(c2c1)CCN1C(=O)N([C@@H](C)C(=O)NCc2ccc(F)cc2)C(=O)[C@]31C 1.55%, CCN1C(=O)N[C@@H](c2cccc(C(F)(F)F)c2)[C@@H](C(=O)OC)[C@H]1C 0.13%, CC(C)Nc1nc(SCC(=O)Nc2ccccc2)nc(N2CCOCC2)n1 -0.955% [at 50 µM, hits give high values], CCN(CC)c1ccc2c(O)cc(=O)oc2c1 0.26%, O=Nc1ccc(NOC(=O)c2ccccc2)cc1 0.94% [at 50 µM, hits give high values], COc1cccc(-c2c(C(=O)N/N=C(\C)c3cccs3)nnn2-c2nonc2N)c1 0.38%, CC(C)N(Cc1ccccc1)C(=O)CN1C(=O)NC2(CCCC2)C1=O 1.04% [at 50 µM, hits give high values], CCN(CC)c1ccc(C(=C2C=CC(=[N+](CC)CC)C=C2)c2ccc(S(=O)(=O)O)cc2S(=O)(=O)[O-])cc1 -0.79% [at 50 µM, hits give high values], CC1Cc2ccccc2N1C(=O)COC(=O)CSc1ccc(F)cc1 (configuration not stated) 0.27% [at 50 µM, hits give high values], Cc1ccc2nc(SCC(=O)Nc3ccccc3N3CCOCC3)c(C#N)cc2c1 -1.09%, Cc1cccc(OCC(=O)Nc2ccc(C(=O)Nc3ccccc3C(=O)O)cc2)c1C 1.06% [at 50 µM, hits give high values], Cc1ccc(C(=O)N2CCN(S(C)(=O)=O)C2)cc1 3.27%, COc1ccc(C(=O)OCC(=O)NCC2CCCCC2)cc1F -0.21% [at 50 µM, hits give high values], COc1ccc(NC(=O)CN(C)C(=O)c2ccccc2OCC(=O)Nc2cccc(C(F)(F)F)c2)cc1 1.88% [at 50 µM, hits give high values], NC(N)=N/N=C/c1ccc(OCc2ccccc2)c(OCc2ccccc2)c1 1.28%, CN(C)C1=NC[C@H](Cc2ccccc2)N1CC1CCCC1 6.41%, O=C(CSc1nc2c(cnn2-c2ccccc2)c(=O)[nH]1)NC1CCS(=O)(=O)C1 (configuration not stated) -0.1%, COc1cc(CCC(=O)NCC2CCCO2)cc(OC)c1OC (configuration not stated) 0.13%, N=C(N)c1ccc(O)cc1 -1.49%, O=C(CSc1nnc(CNC(=O)c2ccco2)o1)Nc1nc2ccccc2s1 0.07%, COc1cc2cc(C(=O)NCCc3ccccc3)[nH]c2cc1OC -0.295% [at 50 µM, hits give high values], CCOc1ccc(C(=O)NN2C(=O)C3C4C=CC(O4)C3C2=O)cc1 (configuration not stated) 0.49%, CCCCCCn1c(N2CCN(c3cccc(Cl)c3)CC2)nc2c1c(=O)[nH]c(=O)n2C -0.58%, COc1ccc2cc(C(=O)NCCCN3CCCC3=O)[nH]c2c1 0.11%, COc1ccc(-c2c(C)oc3c(CN4CCOCC4)c(O)ccc3c2=O)cc1 0.06%
